Screening data: PubChem, National Center for Advancing Translational Sciences (NCATS)
Sampled rows, rich in hits. Any-hit rate of the full collection: about 11%.
Sfp PPTase inh: Sfp phosphopantetheinyl transferase inhibition; Biochemical Sfp PPTase activity, qHTS; Potency, µM, hits mostly inhibitors; 310,000 tested, 3.5% active; AID 1490;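 also: the enzyme is Sfp with the accession as filed and its product quenches rhodamine fluorescence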
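After 15 min at room temperature with compound, 15 nM Sfp received 5 uM rhodamine-CoA plus 12.5 uM BHQ-2-ybbR (50 mM Hepes pH 7.6, 10 mM MgCl2). Rate came from the fluorescence difference over 30 min, ex 525/em 598 nm.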
Tau FP inhib: blocks human tau fibril formation measured by polarization | K18 P301L tau heparin fibrillization, Alexa594 FP, 6 h | P10636 | 280,000 tested, 0.39% active | Potency, µM (highest dose often 57.7 µM), usual class: inhibitors | AID 1468; also: nearly all actives have a fitted effect of over 55% in size
Target sequence (P10636 561-689 P618L limits assumed): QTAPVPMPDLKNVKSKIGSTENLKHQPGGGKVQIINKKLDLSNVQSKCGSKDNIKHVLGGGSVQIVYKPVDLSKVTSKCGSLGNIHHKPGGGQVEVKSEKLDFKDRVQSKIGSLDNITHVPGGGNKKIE
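FP of Alexa 594-tau after heparin (20 uM) induction. Substrate: human K18 P301L, 15 uM unlabeled, 0.24 uM labeled. Buffer 100 mM sodium acetate pH 7. 6 hr, 37 C.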
Coupling enz: coupling enzyme interference in Giardia aldolase counter-screen; activity change, negative = inhibition, % at 58.2 µM, hits read low; AID 2472; 290,000 tested, 0.67% active; coupling enzyme system counterscreen, AmpLite Red fluorescence; in the data active = activity change below about -30%
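Compounds tested against the coupling enzymes alone at 57.5 uM final; readout was AmpLite Red fluorescence (525/598 nm) after 20 min at RT.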
G9a inh: blocks human histone lysine methyltransferase G9a; Q96KQ7; G9a H3K9 monomethylation, AlphaScreen, 2 h; Potency, µM (highest dose often 102 µM), usual class: inhibitors; 350,000 tested, 8.8% active; also: nearly all actives have a fitted effect of over 75% in size
Target sequence (Q96KQ7 913-1193 limits assumed): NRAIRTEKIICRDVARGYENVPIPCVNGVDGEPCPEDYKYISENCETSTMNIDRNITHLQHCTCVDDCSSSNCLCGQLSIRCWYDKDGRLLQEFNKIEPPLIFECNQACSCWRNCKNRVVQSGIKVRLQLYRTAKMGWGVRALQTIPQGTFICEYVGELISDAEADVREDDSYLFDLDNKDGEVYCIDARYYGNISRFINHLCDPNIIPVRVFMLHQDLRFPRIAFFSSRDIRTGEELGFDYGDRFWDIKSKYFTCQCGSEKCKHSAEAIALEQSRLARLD
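AlphaScreen detection with an anti-monomethyl H3K9 antibody quantified product after a 2 h room-temperature reaction containing 500 nM biotinylated H3K9 peptide, 20 µM SAM and 20 nM enzyme, which had been preincubated 15 min with compound.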
Tau ThT inhib: inhibitors of human tau fibril formation, thioflavin T binding; recombinant tau K18 P301L, heparin-induced fibrillization, ThT fluorescence; P10636; 270,000 tested, 2.1% active; Potency, µM (highest dose often 57.4 µM), most hits filed as inhibitors; also: nearly all actives have a fitted effect of over 55% in size
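Tau K18 P301L fragment (15 uM unlabeled plus 0.24 uM Alexa 594-labeled) in 100 mM sodium acetate pH 7 with compound, fibrillization induced by 20 uM heparin for 6 hr at 37 C. Thioflavin T (30 uM) added, fluorescence read after 1 hr (ex 450, em 510 nm).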
Tau fluor counter: counter-screen for tau fibril formation inhibitors. tau K18 P301L (four-repeat tau fragment) Alexa594 fluorescence, heparin fibrillization. Potency, µM (titrated, usually from 57.7 µM). 280,000 tested, 0.93% active. AID 1463; also: nearly all actives have a fitted effect of over 55% in size
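Human K18 P301L tau (15 uM unlabeled plus 0.24 uM Alexa 594-labeled, final) in 100 mM sodium acetate pH 7 was mixed with compound and 20 uM heparin and incubated 6 hr at 37 C.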
Large screens that a line does not name were inactive; ! = not active in a repeat; [ ] = dose if it differs, or a comment. Unless noted, calls follow the shape of the dose curve; as a rule, active = well fitted curve in the direction sought with a large enough effect; inconclusive = small, poorly fitted or top-dose-only effect, or another doubt; inactive = no such curve, though single readings can be large; an effect the other way counts as inactive or inconclusive.

CCOc1ccc(C2=C(C(C)=O)Sc3nnc(C)n3N2C(C)=O)cc1	Tau FP inhib inconclusive, G9a inh inconclusive, Tau ThT inhib inconclusive (no result: Sfp PPTase inh, Coupling enz)
O=C(COc1ccc(Br)cc1)N1CCN(c2ccc([N+](=O)[O-])c(N3CCCCC3)c2)CC1	G9a inh 35µM, Tau ThT inhib inconclusive
Cc1ccccc1C1=CCN(c2ncc(NC(=O)c3ccc(Cl)cc3)cc2C(=O)O)CC1	Tau FP inhib inconclusive, G9a inh inconclusive, Tau ThT inhib 14.1µM (no result: Sfp PPTase inh, Coupling enz)
COc1ccccc1CCNC(=O)CC1C(=O)NCCN1CCCc1ccccc1 (stereo unspecified)	none (no result: Tau FP inhib, Tau ThT inhib, Tau fluor counter)
CCN(C(=O)COC(=O)c1oc2ccc(OC)cc2c1C)C1CCCCC1	none (no result: Sfp PPTase inh, Tau FP inhib, Coupling enz, Tau ThT inhib, Tau fluor counter)
O[C@@H]1[C@@H]2c3cc4c(cc3CN3CCC(=C[C@@H]1O)[C@H]23)OCO4	none (no result: Tau FP inhib, Tau ThT inhib, Tau fluor counter)
Cc1ccc(C(=O)N2CCN(S(=O)(=O)c3ccccc3)CC2)s1	none (no result: Sfp PPTase inh, Tau FP inhib, Coupling enz, Tau ThT inhib, Tau fluor counter)
Cc1[nH]c2ccccc2c1NC(=O)CN1CCN(Cc2ccc3c(c2)OCO3)CC1	G9a inh 56µM
CCOC(=O)N1CCN(C(=O)CCC(=O)c2ccc(OCC)cc2)CC1	none (no result: Tau FP inhib, Tau ThT inhib, Tau fluor counter)
Nc1c(Cl)ncnc1N/N=C/c1ccc2ccccc2n1	G9a inh inconclusive, Tau ThT inhib 4µM
Fc1cccc2sc(Nc3nc4cc5c(cc4s3)OCCO5)nc12	Tau ThT inhib inconclusive, Tau fluor counter 14.1µM[quencher]
C#CCOCCOCCOCCNc1nc(N2CCOCC2)nc(N2CCN(C(=O)Cn3cc(CC(C)O)nn3)CC2)n1 (stereo unspecified)	G9a inh 79µM
O=C(C1=C[C@@H]2[C@H]3C(=O)N(c4ccccc4)C(=O)[C@H]3[C@@H](C(=O)c3ccc(Cl)cc3)N2C=C1)c1ccccc1	Tau FP inhib inconclusive, G9a inh 11µM, Tau ThT inhib 14µM, Tau fluor counter inconclusive
CCC(Sc1ncnc2sc(C)c(C)c12)C(=O)OC (stereo unspecified)	G9a inh 2µM
O=C1N=C(N2CCOCC2)S/C1=C/c1cccs1	none
CS(=O)(=O)c1ccc(-c2nnc(NC(=O)c3cccc(N4C(=O)CCC4=O)c3)o2)cc1	G9a inh 16µM (no result: Sfp PPTase inh, Tau FP inhib, Coupling enz, Tau ThT inhib, Tau fluor counter)
CSc1ncc(C(=O)Nc2ccc(Br)cn2)c(C)n1	G9a inh inconclusive (no result: Tau FP inhib, Tau ThT inhib, Tau fluor counter)
O=C(CSc1cccc[n+]1[O-])Nc1ccc2c(c1)OCO2	G9a inh 50.1µM
OCCN1CCN(C(=S)Nc2ccc(SC(F)F)cc2)CC1	none
C=CCOc1ccc(C2C(C(=O)c3ccco3)=C(O)C(=O)N2c2nnc(C)s2)cc1 (stereo unspecified)	Sfp PPTase inh 7.1µM, Tau ThT inhib inconclusive
CCN1C(=O)C(NC(C)=O)c2cc(OC)ccc21 (stereo unspecified)	G9a inh 50µM
COc1cccc(CN2CCNC(=O)C2CC(=O)NCC2CCOCC2)c1 (stereo unspecified)	G9a inh 50µM (no result: Tau FP inhib, Coupling enz, Tau ThT inhib, Tau fluor counter)
O=C(NC1CCCCNC1=O)c1ccco1 (stereo unspecified)	none (no result: Tau FP inhib, Tau ThT inhib, Tau fluor counter)
CC[n+]1ccc(/C=C/c2ccc(N(C)C)cc2)c2ccccc21	Sfp PPTase inh inconclusive, Tau FP inhib inconclusive, Tau ThT inhib 1.41µM, Tau fluor counter 0.708µM[fluorescent] (no result: G9a inh)
CCOCCCNC(=S)N(CCN(C)C)Cc1cc2cc3c(cc2[nH]c1=O)OCCO3	G9a inh 50µM (no result: Tau FP inhib, Tau ThT inhib, Tau fluor counter)
CC(C(=O)Nc1ccc(F)c(F)c1)N1CCN(C)CC1 (stereo unspecified)	Sfp PPTase inh inconclusive, G9a inh inconclusive (no result: Tau FP inhib, Tau ThT inhib, Tau fluor counter)
CCCNC(=O)c1ccc(CN2CCOCC2)cc1	none (no result: G9a inh)
O=C(CCc1ccccc1)NC(=S)Nc1ccccc1[N+](=O)[O-]	none (no result: Tau FP inhib, G9a inh, Tau ThT inhib, Tau fluor counter)
